High-throughput results deposited in PubChem BioAssay by National Center for Advancing Translational Sciences (NCATS).
Compounds with a hit are over-represented: about 9.2% of the library has one in this group of screens.
Rab9 promoter act: qHTS Assay for Rab9 Promoter Activators | Potency, µM (series often up to 9.22 µM), inactives show at the highest dose activation, negative = inhibition, usual class: activators | AID 485297, 2010 | hit rate 2.8% among 320,000 | Huh7 Rab9 promoter-luciferase reporter, luminescence, 24 h; note: % of control where 0% means no effect; nearly all actives have a fitted effect of over 60% in size
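Luminescence read-out: Huh7 cells stably expressing Rab9-luciferase, treated 24 h with compound at 37 °C, then lysed with luciferase reagent for 10 min at ambient before reading.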
SMN2 splice enh: qHTS Assay for Enhancers of SMN2 Splice Variant Expression; Potency, µM (series often up to 46.1 µM), without a hit: at the top dose activity change, positive = activation, actives largely listed as activators; HEK293 SMN2-luciferase splicing reporter, luminescence, 30-36 h; hit rate 2.8% among 210,000; note: % of control where 0% means no effect; nearly all actives have a fitted effect of over 55% in size
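HEK293 cells carry an SMN2 minigene-luciferase reporter in which exon 7 inclusion puts luciferase in frame. Cells were seeded at 2000 cells/well, attached for 10-12 hours, then exposed to compounds for 30-36 hours at 37C before ONE-Glo luminescence.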
FLuc modulator: qHTS profiling assay for firefly luciferase inhibitor/activator using purifed enzyme and Km concentrations of substrates (counterscreen for miR-21 project); Luciferin 4-monooxygenase (Photinus pyralis), P08659; purified FLuc, Km substrates, luminescence inhibition; Potency, µM (top dose mostly 57.5 µM), for the others: top-dose activity change, negative = inhibition, hits mostly inhibitors; hit rate 6.9% among 360,000;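 note: plate controls were vehicle for no effect and reference inhibitor for full effect; nearly all actives have a fitted effect of over 55% in size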
Target sequence (P08659 whole entry, looked up): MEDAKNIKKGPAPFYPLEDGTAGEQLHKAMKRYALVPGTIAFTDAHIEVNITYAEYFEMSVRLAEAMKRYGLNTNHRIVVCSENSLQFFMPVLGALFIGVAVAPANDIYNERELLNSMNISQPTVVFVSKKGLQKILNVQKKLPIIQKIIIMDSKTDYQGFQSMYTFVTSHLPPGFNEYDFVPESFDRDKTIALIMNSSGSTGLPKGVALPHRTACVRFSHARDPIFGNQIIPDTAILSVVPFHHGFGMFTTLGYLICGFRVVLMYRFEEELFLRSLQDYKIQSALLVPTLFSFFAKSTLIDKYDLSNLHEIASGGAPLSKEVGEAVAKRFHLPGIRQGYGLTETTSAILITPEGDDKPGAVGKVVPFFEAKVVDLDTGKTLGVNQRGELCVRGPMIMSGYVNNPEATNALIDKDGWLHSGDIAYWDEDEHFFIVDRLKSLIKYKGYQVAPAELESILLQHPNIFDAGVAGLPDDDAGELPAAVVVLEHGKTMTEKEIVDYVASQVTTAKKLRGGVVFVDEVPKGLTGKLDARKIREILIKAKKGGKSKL
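Purified P. pyralis luciferase (10nM final) with 10uM D-luciferin and 10uM ATP (Km levels) in 50mM Tris acetate pH 7.5, 10mM Mg acetate, 0.01% Tween-20, 0.05% BSA; qHTS 6-point titration, ~60 µM downward; luminescence read.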
NPC1 promoter act: qHTS Assay for NPC1 Promoter Activators; Huh7 NPC1 promoter luciferase reporter, 24 h; Potency, µM (titrated, usually from 9.22 µM), without a hit: at the highest dose activation, actives largely listed as activators; hit rate 2.4% among 320,000; AID 485313, 2010; note: % of control where 0% means no effect; nearly all actives have a fitted effect of over 60% in size
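In 1536-well qHTS, Huh7 cells harboring an NPC1 promoter–luciferase construct received compound for 24 h; activation was quantified by luminescence following luciferase reagent addition.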
ELG1 genotoxic: qHTS screen for small molecules that induce genotoxicity in human embryonic kidney (HEK293T) cells expressing luciferase-tagged ELG1; hit rate 1.3% among 330,000; HEK293T ELG1-luciferase reporter, luminescence, 16 h; AID 504466, 2011; Potency, µM (titrated, usually from 46 µM), for inactives: top-dose activity change, positive = activation, actives largely listed as activators; note: % of control where 0% means no effect; nearly all actives have a fitted effect of over 60% in size
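After overnight (16 hr) compound treatment at 37 °C, ELG1-luciferase HEK293T cells were lysed with ONE-Glo; luminescence quantified 30 min later at room temperature.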
ELG1 DNA repair: qHTS screen for small molecules that inhibit ELG1-dependent DNA repair in human embryonic kidney (HEK293T) cells expressing luciferase-tagged ELG1. Potency, µM (doses to about 46.1 µM), without a hit: at the top dose activity change, negative = inhibition, most hits filed as inhibitors. HEK293T ELG1-luciferase reporter, luminescence, 16 h; DNA damage induced by 5-fluorouridine. hit rate 2.3% among 330,000; note: % is set by controls: 0 for no effect and ±100 for the full control effect; nearly all actives have a fitted effect of over 55% in size
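DMSO vehicle served as the neutral condition. Each well held 2,000 cells given 5-fluorouridine plus compound; after 16 hr at 37 °C/5% CO2, ONE-Glo was added and luciferase measured 30 min later.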
* hit, by the source's call; ? = inconclusive; / = no result given; [ ] = dose if it differs, or a comment. Calls come from the whole dose curve; as a rule, active = well fitted curve in the direction sought with a large enough effect; inconclusive = small, poorly fitted or top-dose-only effect, or another doubt; inactive = no such curve, though single readings can be large; an effect the other way counts as inactive or inconclusive. Potency is the fitted concentration of half-maximal effect.

SMILES	Rab9 promoter act	SMN2 splice enh	FLuc modulator	NPC1 promoter act	ELG1 genotoxic	ELG1 DNA repair
CC(CNC(=O)COC(=O)c1ccco1)c1ccccc1 (centres undefined)	0%	/	-18%	0%	1%	17%
O=C(Nc1nc(=O)[nH]s1)c1ccccc1	3%	-5%	-17%	0%	2%	-10%
Cc1onc(-c2ccccc2)c1C(=O)NCC(=O)Nc1cc(Cl)ccc1Cl	/	/	/	/	-5%	-5%
CCCCSc1nsc(NC(C)=O)n1	1.4µM*	18µM*	11µM*	2.2µM*	?	?
CCc1c(C)sc2c1CCN(C(=O)Nc1cc(C)ccc1OC)C2c1ccc(F)cc1 (centres undefined)	/	/	2%	/	/	/
CCSc1nncn1/N=C/c1ccc(OC)c(OC)c1	23%	?	?	8%	?	?
Cc1ccccc1OCC(=O)NNC(=O)C1CCN(c2ncnc3sc(C)c(C)c23)CC1	-2%	/	2%	2%	-36%	21µM*
C=CCOc1ccccc1CN1CCCN(C)CC1	-6%	/	9%	2%	-3%	-6%
O=C(Nc1nncs1)c1cc(-c2ccco2)nc2ccccc12	/	/	/	/	-4%	?
O=C(c1cc2c(s1)CCCC2)n1cccn1	-6%	-1%	21µM*	-1%	5%	16%
CC1CCN(C(=O)Cn2nnc(-c3cccs3)n2)CC1	2.2µM*	/	?	3.5µM*	?	?
Cc1ccc(NC(=O)N2CCCC2)cc1Cl	28%	16%	-20%	17%	10%	?
CCOC(=O)c1sc(-c2ccccn2)nc1C	6%	17%	27µM*	-2%	13%	?
Cc1csc(NC(=O)c2ccc(S(=O)(=O)N3CCN(C)CC3)cc2)n1	10%	/	-2%	12%	5%	?
Cc1cc(NS(=O)(=O)c2ccc(NC(=S)NC(=O)/C=C/c3ccccc3)cc2)no1	-4%	/	-20%	1%	-10%	3%
COc1ccc(Nc2nc(N)c([N+](=O)[O-])c(NCCO)n2)cc1	1%	/	?	17%	8%	0%
Cc1ccc(-c2cc(C(F)(F)F)n3ncc(C(=O)N4CCCc5ccccc54)c3n2)cc1	-3%	-16%	0%	-6%	8%	16%
COc1ccc(CCNC(=O)c2cc(-c3ccc(C)cc3)nc3n[nH]c(-c4ccc(F)cc4)c23)cc1OC	/	/	-3%	/	/	/
COc1ccc2cc(-c3cc(C(=O)O)c4ccccc4n3)ccc2c1	?	?	0.067µM*	0.11µM*	?	?
CC(C)c1ccc2oc(-c3cccc(NC(=O)c4ccc5c(c4)OCCO5)c3)nc2c1	/	-3%	2.1µM*	/	/	/
Clc1ccc(OCc2nc(-c3ccncc3)no2)c(Br)c1	0.71µM*	3.2µM*	2.1µM*	1.3µM*	?	?
COC(=O)c1c(C)n(-c2ccc(OC)cc2)c2ccc(O)cc12	-4%	4.5µM*	0%	-1%	-25%	?
Cc1noc(C)c1C(=O)Nc1ccc2ccccc2c1	1%	/	?	2%	?	?
O=S(=O)(/N=C(/Nc1nc2ccccc2s1)c1ccccc1)c1ccc(F)cc1	?	/	19µM*	13%	14%	?
COc1ccccc1N1C(=O)c2ccc(C(=O)Nc3ccc(C(=O)O)cc3)cc2C1=O	-3%	/	27µM*	-3%	1%	12%
SMILES	Rab9 promoter act	SMN2 splice enh	FLuc modulator	NPC1 promoter act	ELG1 genotoxic	ELG1 DNA repair
Cc1cccc(N(Cc2ccccc2)C(=O)CSC(C)C(=O)Nc2cc(C)on2)c1 (centres undefined)	-8%	/	4%	-2%	-1%	4%
O=S(=O)(Nc1nc2ccccc2nc1N1CCc2ccccc2C1)c1ccc(Br)cc1	-2%	?	15µM*	-2%	?	?
CC(C)(C)c1ccc(-c2noc(CCC(=O)N3CCOCC3)n2)cc1	1.8µM*	?	2.4µM*	?	?	?
O=[N+]([O-])c1cccc(/C=N\Nc2ccc3ccccc3n2)c1O	/	-11%[9.22 µM]	/	/	/	/
O=C(O)CCSc1ncnc2sc(-c3ccccc3)cc12	-27%	/	21µM*	-23%	-7%	-4%
Cc1ccc(N2CCN(C(=O)C3CCN(c4ncnc5c4nc4n5CCCCC4)CC3)CC2)c(C)c1	/	/	1%	/	/	/
CCOC(=O)c1ccc(N/C=C\C(=O)c2cccc(OC)c2)cc1	?	?	3µM*	?	16%	?
COc1ccc(OC)c(NC(=O)C2CCCCC2)c1	-10%	5%	-8%	-3%	1%	2%
COc1cc(OC)cc(C(=O)N[C@H](C(=O)NCCc2c[nH]c3ccccc23)C(C)C)c1	2%	13%	4%	-9%	-1%	-15%
CC(C)(C)c1ccccc1NC(=O)C1=COCCO1	2%	/	2%	-1%	6%	?
COc1ccc(Cc2nc3ccc(C(=O)NCc4cc(C)no4)cc3o2)cc1	3.5µM*	/	13µM*	4µM*	16µM*	?
CCCCCOc1ccc(Cl)cc1CN1CCOCC1	?	-4%	15µM*	21%	21µM*	?
NC(=O)C1CCN(C(=O)c2cc3c(s2)CCCC3)CC1	1.4µM*	/	-14%	1.8µM*	15%	?
CC1Sc2ccc(S(=O)(=O)CCC(=O)NC(C)c3ccccc3)cc2NC1=O (centres undefined)	-5%	/	-1%	0%	-1%	-4%
COc1ccc2c(c1)CCC/C2=N\Nc1nc(C(=O)NN)cs1	2%	/	1.3µM*	22%	5%	?
Cc1ccc(-n2nnc(-c3nsc(NC(=O)c4ccccc4C)n3)c2C)cc1Cl	/	/	0%	/	/	/
NC(=O)C1CCN(c2ncnc3c2cnn3-c2ccccc2)CC1	/	/	-17%	/	/	/
Cc1ccc(SC[C@H](c2ccccc2)N2CCN(C)CCC2=O)cc1	2.8µM*	/	15µM*	?	?	?
COC(=O)c1c(C(=O)OC)c2ccccn2c1C(=O)c1ccc([N+](=O)[O-])cc1	-9%	/	1%	0%	-6%	?
